Data reported in PubChem BioAssay AID463173 (ICCB-Longwood Screening Facility, Harvard Medical School, 2010).
Out of some 52,000 compounds screened, about 1,700 (3.3%) were called active. No stated cut-off is given here; in the data, active means survival mostly below about 52% (no sharp cut-off); inactive means mostly above about 56%. This excerpt belongs to a sample that is enriched for actives.

tested on: Wild type; assay: S. aureus survival, RN4220 and DeltatarO strains – OD600, teichoic acid synthesis inhibitors, primary screen (AID 463173); settings: S. aureus RN4220 wild type/DeltatarO growth, OD600, 18 h, stronger effect = lower value, screened at 18.75 µg/mL (by protocol)

| Structure (SMILES) | survival |
| --- | --- |
| CCc1ccc(-n2cnc3cc(C(=O)NCc4ccc(C)cc4)ccc32)cc1 | 65% (inactive) |
| N=c1n(CCN2CCCCC2)c2ccccc2n1CC(O)COc1ccc(Cl)cc1Cl (stereo unspecified) | -3% (active) |
| CC(C)N(C(=O)Cn1cc(SCC(=O)Nc2ccccc2C(F)(F)F)c2ccccc21)C(C)C | 105% (inactive) |
| Cc1cc(C)c2oc(-c3cccc(NC(=O)c4ccc(Br)o4)c3)nc2c1 | 45% (inactive) |
| Cc1ccc(N2CCN(Cc3nnc(-c4ccccc4F)o3)CC2)c(C)c1 | 15% (active) |
| CC(C)(C)c1ccc(Oc2ccc(NC(=O)CCC(=O)OCC(=O)c3ccccc3)cc2)cc1 | 86% (inactive) |
| CCOc1ccc(CCNC(=O)c2cc3cc4ccc(OC)cc4nc3s2)cc1OCC | 101% (inactive) |
| CCCCN(C)CCNC(=O)c1cc(-c2ccc(Cl)s2)nc2ccccc12 | 82% (inactive) |
| CCn1cc2nc(SCc3ccc(F)cc3)n(CCc3ccccc3)c(=O)c2n1 | 77% (inactive) |
| Cc1cc(C)cc(-n2c(SCC(=O)N3CCCCC3)nc3c([nH]c4ccccc43)c2=O)c1 | 78% (inactive) |
| Cc1ccc(-c2nc3ccccn3c2Nc2ccc3c(c2)OCO3)o1 | 48% (inactive) |
| NC(=O)C1CCN(C(=O)c2ccc3c(c2)N(Cc2cccc(Cl)c2)C(=O)c2ccccc2S3(=O)=O)CC1 | 69% (inactive) |
| CCc1nnc(NC(=O)CSc2nccn2-c2ccc(OC)cc2)s1 | 135% (inactive) |
| O=S(=O)(Nc1ccc(Br)cc1F)c1ccc2nc(-c3ccccc3)[nH]c2c1 | 71% (inactive) |
| CC(=O)c1ccc(NC(=O)Cn2nc(C(F)(F)F)c3c2CCC3)cc1 | 66% (inactive) |
| O=C(CSCc1ccccc1Cl)NCc1ccc(Cl)c(Cl)c1 | 148% (inactive) |
| O=C(Oc1ccccc1-c1nc(-c2ccccc2)no1)c1ccccc1 | 100% (inactive) |
| CCOc1ccc(-n2c(=O)c3c(C)c(C)sc3n(Cc3ccc(C(C)(C)C)cc3)c2=O)cc1 | 19% (active) |
| Cc1ccc2[nH]cc(C(c3ccccc3)c3ccc(Cl)s3)c2c1 (stereo unspecified) | 18% (inactive) |
| COc1ccc(S(=O)(=O)c2cc3cc(OC)ccc3oc2=O)cc1 | 76% (inactive) |
| CCc1nnc(NC(=O)c2nc(S(=O)(=O)Cc3ccc(C)cc3)ncc2Cl)s1 | 57% (inactive) |
| CCN1c2ccccc2-c2nc(SCC(=O)Nc3cc(OC)cc(OC)c3)ncc2S1(=O)=O | 32% (inactive) |
| CCn1cc(S(=O)(=O)c2cc(C)cc(C)c2)c(=O)c2cc(F)c(N3CCCCC3)cc21 | 82% (inactive) |

| Structure (SMILES) | survival |
| --- | --- |
| CC(C)NC(=O)CSc1nc2ccccc2nc1N1CCCCC1 | -28% (active) |
| CC1=C(c2ccc(Cl)cc2)S(=O)(=O)N=C1N1CCC(C(=O)NCCc2ccco2)CC1 | 55% (inactive) |
| COc1cc(NC(=O)N2CCN(c3cc(-c4noc(C)n4)ccc3C)CC2)cc(OC)c1OC | 14% (active) |
| O=C(Nc1cc(-c2ccc(F)c(F)c2)no1)c1ccccc1F | 92% (inactive) |
| Cc1ccc(CN2CCC(CNc3ncnc4onc(-c5ccc(Cl)cc5)c34)CC2)cc1 | 77% (inactive) |
| CCC(=O)N1c2ccc(S(=O)(=O)CCC(=O)NCc3ccccc3OC)cc2CC1C (stereo unspecified) | 87% (inactive) |
| CC(C)CN(CC(C)C)c1nc(-c2ccc(Cl)cc2)nc2ccccc12 | -1% (active) |
| CCSc1nsc(NC(=O)Nc2cccc(F)c2)n1 | 0% (active) |
| COc1ccc(-c2n[nH]c3c2C(c2ccc(O)cc2)N(c2ccc(Br)cc2)C3=O)cc1 (stereo unspecified) | 11% (active) |
| Cc1ccc(N2C(=O)CSC23C(=O)N(CC(=O)Nc2ccc(C(C)C)cc2)c2ccccc23)cc1C (stereo unspecified) | 80% (inactive) |
| COc1ccccc1OCCn1c(C(C)Oc2ccccc2)nc2ccccc21 (stereo unspecified) | 76% (inactive) |
| Cc1ccc2nc(CSc3nnc(NC(=O)C(C)C)s3)cc(=O)n2c1 | -3% (active) |
| O=C(Cn1nc(-c2nccc3ccccc23)oc1=O)N1CCCc2ccccc21 | 103% (inactive) |
| O=C1C2c3ccccc3CCN2C(=O)CN1CCc1ccccc1 (stereo unspecified) | 121% (inactive) |
| COc1ccc(C2C(C(=O)Nc3ccccc3)=C(C)Nc3c(C(=O)Nc4ccccc4)cnn32)cc1 (stereo unspecified) | 134% (inactive) |
| Cc1ccc(-c2c(C(=O)NCc3ccc(F)cc3)oc(=O)c3ccccc23)cc1 | 76% (inactive) |
| CCOc1ccc(NC(=O)CSc2ncc3c(n2)-c2ccccc2N(C)S3(=O)=O)cc1 | 78% (inactive) |
| Cc1ccc(Cn2c(=O)n(CCc3ccccc3)c(=O)c3c(C)c(C)sc32)cc1 | 22% (active) |
| CCOc1ccc(NC(=O)CN2C(=O)c3ccccc3Sc3ccc(C(=O)OC)cc32)cc1 | 81% (inactive) |
| CCOC(=O)c1cc(S(=O)(=O)N2CCN(c3ccccc3F)CC2)[nH]n1 | -6% (active) |
| COc1cc(NS(=O)(=O)c2ccc(NC(=O)COc3ccc(Cl)cc3Cl)cc2)nc(OC)n1 | 93% (inactive) |
| CC1CCc2nc3ncn(Cc4cccc(F)c4)c(=O)c3cc2C1 (stereo unspecified) | 66% (inactive) |
| COc1ccc(Nc2c(-c3ccccn3)nc3ccc(Cl)cn23)cc1 | 96% (inactive) |
